# PubChem BioAssay
# Active and inactive are the calls of the source.
# Key:
# [1] = small molecules captured by biotinylated probe aFSTL3 – biochemical, small-molecule microarray, fluorescence 635/667, stem cell growth factor project, primary screen (AID 1064); settings: higher = more signal;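 further: measures binding of the biotinylated anti-FSTL3 antibody to printed compounds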
# [2] = binders from COS7 lysate, DM2A8 probe, primary screen, torsin A project, cell lysate, small-molecule microarray, fluorescence 635/667 (AID 1065); settings: higher = more signal, COS7 lysate expressing mutant human TOR1A
# [3] = small molecules captured by biotinylated probe aFGF2 – biochemical, small-molecule microarray, fluorescence 635/667, stem cell growth factor project, primary screen (AID 1067); settings: higher = more signal;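 further: measures binding of biotinylated aFGF2 protein to printed compounds on slides; z-score merges feature fluorescence and signal-to-noise across triplicate slides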
# [4] = small molecules captured by biotinylated probe aFGF10 – biochemical, small-molecule microarray, fluorescence 635/667, stem cell growth factor project, primary screen (AID 1071); settings: higher = more signal;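 further: score merges 667 nm spot intensity and signal to noise from triplicate slides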
# [5] = biological target: Neurogenic locus notch homolog protein 2 (Homo sapiens) (UniProt Q04721); assay: small molecules binding Notch2 protein – biochemical, small-molecule microarray, 635 nm fluorescence, stem cell growth factors, primary screen (AID 1073); settings: higher = more signal
# Sequence of Neurogenic locus notch homolog protein 2 (Homo sapiens) (Q04721 whole entry, looked up, canonical isoform): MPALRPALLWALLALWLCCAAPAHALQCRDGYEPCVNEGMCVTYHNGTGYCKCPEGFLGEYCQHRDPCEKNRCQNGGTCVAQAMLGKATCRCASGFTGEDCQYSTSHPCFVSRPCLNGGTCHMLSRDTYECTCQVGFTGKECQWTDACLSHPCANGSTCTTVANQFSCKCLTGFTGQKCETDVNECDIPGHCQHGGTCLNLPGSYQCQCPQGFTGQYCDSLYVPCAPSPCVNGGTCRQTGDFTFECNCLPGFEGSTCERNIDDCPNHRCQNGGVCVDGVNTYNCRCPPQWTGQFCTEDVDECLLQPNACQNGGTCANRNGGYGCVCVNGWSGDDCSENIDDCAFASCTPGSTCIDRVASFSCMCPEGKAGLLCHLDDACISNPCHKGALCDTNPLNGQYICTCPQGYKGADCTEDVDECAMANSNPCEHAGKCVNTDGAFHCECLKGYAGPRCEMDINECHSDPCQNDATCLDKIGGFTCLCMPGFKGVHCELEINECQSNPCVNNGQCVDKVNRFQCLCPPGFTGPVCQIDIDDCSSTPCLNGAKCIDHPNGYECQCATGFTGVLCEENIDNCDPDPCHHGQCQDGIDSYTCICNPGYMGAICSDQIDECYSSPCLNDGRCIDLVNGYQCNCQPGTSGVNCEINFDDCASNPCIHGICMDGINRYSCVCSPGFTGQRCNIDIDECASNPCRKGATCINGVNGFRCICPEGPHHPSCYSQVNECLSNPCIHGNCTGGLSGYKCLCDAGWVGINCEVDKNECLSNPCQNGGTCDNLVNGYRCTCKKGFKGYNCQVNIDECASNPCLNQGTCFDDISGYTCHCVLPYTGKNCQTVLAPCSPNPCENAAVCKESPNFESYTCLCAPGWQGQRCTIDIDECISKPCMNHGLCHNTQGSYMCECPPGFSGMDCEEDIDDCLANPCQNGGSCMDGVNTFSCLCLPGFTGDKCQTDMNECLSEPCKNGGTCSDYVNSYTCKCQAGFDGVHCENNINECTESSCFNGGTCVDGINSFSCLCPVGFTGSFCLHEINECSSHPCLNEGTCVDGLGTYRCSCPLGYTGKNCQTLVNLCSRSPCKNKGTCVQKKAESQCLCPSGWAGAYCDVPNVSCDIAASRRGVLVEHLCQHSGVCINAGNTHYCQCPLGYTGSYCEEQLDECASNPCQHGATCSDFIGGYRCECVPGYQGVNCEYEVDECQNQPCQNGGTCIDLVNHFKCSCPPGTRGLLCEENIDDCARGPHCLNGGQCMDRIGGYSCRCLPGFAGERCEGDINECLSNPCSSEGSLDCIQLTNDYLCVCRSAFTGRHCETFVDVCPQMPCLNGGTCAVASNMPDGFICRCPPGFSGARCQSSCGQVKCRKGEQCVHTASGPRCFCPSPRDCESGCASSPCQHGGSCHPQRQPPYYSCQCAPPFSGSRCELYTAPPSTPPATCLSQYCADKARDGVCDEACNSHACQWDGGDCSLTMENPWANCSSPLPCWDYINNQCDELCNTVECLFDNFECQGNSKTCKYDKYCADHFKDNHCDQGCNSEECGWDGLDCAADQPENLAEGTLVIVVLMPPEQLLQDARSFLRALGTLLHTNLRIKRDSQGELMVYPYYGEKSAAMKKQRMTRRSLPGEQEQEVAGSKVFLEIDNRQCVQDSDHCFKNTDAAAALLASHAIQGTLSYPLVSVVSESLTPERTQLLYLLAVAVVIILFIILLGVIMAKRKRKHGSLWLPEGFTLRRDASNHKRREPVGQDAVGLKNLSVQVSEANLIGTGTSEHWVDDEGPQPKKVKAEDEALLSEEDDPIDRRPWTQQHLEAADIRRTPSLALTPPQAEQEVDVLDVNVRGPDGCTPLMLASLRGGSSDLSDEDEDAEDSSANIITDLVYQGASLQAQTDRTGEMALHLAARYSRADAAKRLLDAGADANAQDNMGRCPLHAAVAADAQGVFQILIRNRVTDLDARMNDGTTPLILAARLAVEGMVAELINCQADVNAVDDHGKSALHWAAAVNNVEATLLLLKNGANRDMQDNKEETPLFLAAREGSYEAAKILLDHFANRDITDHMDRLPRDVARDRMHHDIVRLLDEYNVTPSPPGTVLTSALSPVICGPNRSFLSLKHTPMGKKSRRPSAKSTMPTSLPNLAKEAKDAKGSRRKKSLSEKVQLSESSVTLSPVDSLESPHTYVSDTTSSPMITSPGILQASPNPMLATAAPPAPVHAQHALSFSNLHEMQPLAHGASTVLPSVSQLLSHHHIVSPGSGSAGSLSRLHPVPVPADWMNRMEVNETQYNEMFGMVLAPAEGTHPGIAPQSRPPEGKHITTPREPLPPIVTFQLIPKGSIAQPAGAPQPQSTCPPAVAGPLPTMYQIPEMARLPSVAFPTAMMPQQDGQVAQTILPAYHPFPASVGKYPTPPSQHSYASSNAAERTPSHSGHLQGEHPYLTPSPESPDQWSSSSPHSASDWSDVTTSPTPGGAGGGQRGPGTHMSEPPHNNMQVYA
# [6] = biological target: Pro-neuregulin-1, membrane-bound isoform (Homo sapiens) (UniProt Q02297); assay: small molecules binding neuregulin-1 protein – biochemical, small-molecule microarray, fluorescence 635/667, psychiatric disease protein project, primary screen (AID 1075); settings: NRG1 binding, 635 nm fluorescence, higher = more signal;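 further: score combines 667 nm spot fluorescence with signal to noise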
# Sequence of Pro-neuregulin-1, membrane-bound isoform (Homo sapiens) (Q02297 whole entry, looked up, the tested form may be a part, canonical isoform): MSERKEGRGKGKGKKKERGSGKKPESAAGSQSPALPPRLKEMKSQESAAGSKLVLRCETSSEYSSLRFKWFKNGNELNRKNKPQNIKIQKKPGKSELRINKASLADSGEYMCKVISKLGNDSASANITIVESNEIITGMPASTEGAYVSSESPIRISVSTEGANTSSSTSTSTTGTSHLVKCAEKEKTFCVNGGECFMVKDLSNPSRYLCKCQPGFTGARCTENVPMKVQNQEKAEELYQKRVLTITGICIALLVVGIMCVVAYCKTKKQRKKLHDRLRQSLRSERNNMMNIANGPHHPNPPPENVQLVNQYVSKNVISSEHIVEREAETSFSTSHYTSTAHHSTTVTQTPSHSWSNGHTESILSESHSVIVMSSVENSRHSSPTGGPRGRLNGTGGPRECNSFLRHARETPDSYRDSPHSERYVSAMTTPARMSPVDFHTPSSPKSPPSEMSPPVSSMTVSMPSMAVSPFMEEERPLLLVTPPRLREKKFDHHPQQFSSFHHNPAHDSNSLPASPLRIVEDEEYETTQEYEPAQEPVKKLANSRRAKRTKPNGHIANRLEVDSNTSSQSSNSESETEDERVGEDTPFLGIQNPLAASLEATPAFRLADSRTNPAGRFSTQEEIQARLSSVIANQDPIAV
# [7] = tested on: Neuregulin-1 EGF-like domain; assay: small molecules binding NRG1 EGF domain – biochemical, small-molecule microarray, 635 nm fluorescence, primary screen (AID 1081); settings: higher = more signal;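 further: binding of the protein to compounds printed on small-molecule microarray slides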
# [8] = FRG1 expression reporter modulators in myotubes – cell-based, C2C12 myotubes, firefly/Renilla luciferase, luminescence, FRG1 inhibition for FSHD, primary screen (AID 1084); settings: FRG1 promoter luciferase, higher = more signal, called active from +8 up or from −8 down
# [9] = small molecules captured by biotinylated probe aFST – biochemical, small-molecule microarray, fluorescence 635/667, stem cell growth factor project, primary screen (AID 1086); settings: higher = more signal;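 further: score merges 667 nm fluorescence with signal-to-noise of each printed compound spot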
# [10] = binders of probe aHhip on microarray, primary screen, stem cell growth factor project, biochemical, small-molecule microarray, fluorescence 635/667 (AID 1087); settings: higher = more signal;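 further: score merges spot fluorescence at 667nm with spot signal to noise ratio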
Structure (SMILES),composite z-score [1],composite z-score [2],composite z-score [3],composite z-score [4],composite z-score [5],composite z-score [6],composite z-score [7],z-score [8],composite z-score [9],composite z-score [10]
COC(=O)[C@@]1(Cc2ccc(OC)cc2)[C@H]2c3cc(C(=O)N4CCCC4)n(Cc4ccc(O)c(OC)c4)c3C[C@H]2CN1C(=O)c1ccccc1,1.41,1.14,0.694,0.777,1.1,1.83,1.1,0.665 (inactive),2.28,2.44
CC(C)C[C@@H]1NC(=O)[C@@H]2C[C@H](C(=O)O)[C@H](c3cccc(OCCO)c3)N2C1=O,0.73,0.363,-0.0403,-0.276,-0.475,0.402,0.643,1.29 (inactive),-0.235,-0.264
CCCC=C(CCC)[C@@H](NC(=O)c1cccs1)c1ccc(C(F)(F)F)cc1,0.251,0.654,-0.0515,0.383,1.43,0.393,0.729,2.26 (inactive),1.46,-0.132
Cc1ccc(S[C@]2(C(=O)NC3CC3)CC(=O)N(Cc3ccccc3)[C@@H]2c2ccc(CO)cc2I)cc1,0.433,-0.703,-0.146,0.333,-0.823,1.23,0.966,-2.74 (inactive),-0.73,-0.0047
C=CC[C@]1(C(=O)NCc2ccccc2)N=C(c2ccc(OCCCO)cc2)O[C@H]1c1ccccc1N=[N+]=[N-],-0.158,1.46,0.282,0.399,1.13,1.24,1.04,-0.71 (inactive),1.08,-0.171
C[N+](C)(C)CCCCNC(=O)[C@@H]1C[C@@H]2C(=O)N[C@@H](Cc3ccccc3)C(=O)N2[C@@H]1c1cccc(OCCO)c1,0.241,-0.108,-0.147,0.394,-0.39,1.01,1.14,1.51 (inactive),-0.253,-0.195
C[N+](C)(C)CCCC[C@@H]1NC(=O)[C@H]2C[C@@H](C(=O)NCCCCCCNC(=O)CS)[C@@H](c3cccc(OCCO)c3)N2C1=O,0.227,0.0439,-0.172,-0.83,-1.34,-0.861,0.439,0.816 (inactive),-0.948,-0.261
O=C1C2C=CC(C(O)c3cc(C(F)(F)F)cc(C(F)(F)F)c3)N(n3cnnc3)C2C(=O)N1Cc1ccccc1 (stereo not given),-0.153,0.0607,-0.0628,-0.251,0.203,0.339,-0.159,1.1 (inactive),0.368,0.144
CC(C)C[C@@H]1NC(=O)[C@H](C(C)C)NC(=O)[C@@]23C(=O)N[C@@H](Cc4ccccc4)C2[C@H](C)[C@@]2(C)O[C@H]2C3/C=C/CC/C=C/CNC1=O (stereo not given in full),-0.368,0.0032,-0.144,0.518,0.729,0.133,1.02,-0.537 (inactive),0.0815,-0.0061
CC(=O)n1cc(C(O)C2C=CC3C(=O)N(c4ccccc4)C(=O)C3N2Nc2ccc([N+](=O)[O-])cc2)c2ccccc21 (stereo not given),0.889,1.44,-0.0605,-0.0938,1.24,1.23,1.22,-0.438 (inactive),1.02,0.0274
C=C(COC)/C(=C/C[C@@H](OC(C)=O)c1ccc(OCCO)cc1)c1cnc2ccccc2c1,-0.123,0.093,0.0059,0.647,0.912,0.521,0.957,-0.265 (inactive),0.253,0.0413
CN1C=C(C(=O)OCCS(C)(=O)=O)C(C(=O)OCCS(C)(=O)=O)=CC(c2ccc(CO)cc2)=CC1C1CC1 (stereo not given),-0.0965,0.528,-0.0824,0.0351,-0.0701,1,1.27,0.849 (inactive),-0.0993,-0.0994
COC(=O)[C@H](Cc1ccccc1)N[C@@H](/C=C/C1CC1)[C@H](O)Cc1ccccc1,0.115,-0.355,0.0748,0.699,-1.08,-0.292,0.583,-2.66 (inactive),-0.575,-0.409
CCC[C@@H]1C[C@@]1(CCC)[C@@H](NC(=O)c1ccccc1)c1cccc(Cl)c1,1.63,0.249,0.783,0.948,1.47,0.753,1.09,0.379 (inactive),2.29,0.53
C=C(CC1([C@@H](NP(=O)(c2ccccc2)c2ccccc2)[C@H]2C[C@@H]2CCCC)CC1)c1ccccc1,0.591,-0.417,-0.218,0.194,1.42,0.896,0.843,2.47 (inactive),1.07,0.419
COC(=O)[C@@]1(Cc2ccc(OC)cc2)[C@H]2c3cc(C(=O)N(C)C)n(Cc4ccccn4)c3C[C@H]2CN1C(=O)c1ccccc1,1.19,2.08,0.0395,-0.175,1.4,2.35,0.89,0.0734 (inactive),0.852,0.408
O=C(CS)NCCCCCCNC(=O)[C@@H]1C[C@@H]2C(=O)NCC(=O)N2[C@@H]1c1cccc(OCCO)c1,0.35,0.024,-0.0768,-0.294,-0.599,0.668,1.46,0.688 (inactive),-0.528,-0.274

Structure (SMILES),composite z-score [1],composite z-score [2],composite z-score [3],composite z-score [4],composite z-score [5],composite z-score [6],composite z-score [7],z-score [8],composite z-score [9],composite z-score [10]
CC1CC/C=C\[C@H]2OC34C=CCN(Cc5ccccc5)C(=O)[C@H]3N(CCCO)C(=O)[C@@H]4C2C(=O)O1 (stereo not given in full),0.291,0.141,-0.118,-0.365,-0.557,0.909,1.48,0.242 (inactive),-0.662,-0.0645
CCCCCN1CC=CC23O[C@@H]4C=CCCOC(=O)C4[C@H]2C(=O)N(CCCCCO)[C@@H]3C1=O (stereo not given in full),0.262,1.2,-0.195,-0.168,-0.814,0.927,1.55,-0.666 (inactive),-0.432,-0.45
C=C[C@H](CO[Si](CC)(CC)CC)N(Cc1ccc(OC(C)=O)c(OC)c1)S(=O)(=O)c1ccc(Br)cc1,0.572,1.64,0.365,0.326,-0.156,1.27,1.05,-2.48 (inactive),1.22,-0.0788
CC1CC/C=C\[C@H]2OC34C=CCN(C(C)(C)C)C(=O)[C@H]3N(CCO)C(=O)[C@@H]4C2C(=O)O1 (stereo not given in full),-0.133,0.0564,-0.217,-0.749,-1.56,-1.02,0.784,0.0503 (inactive),-0.529,-0.0645
CC(C)OC(=O)C=C1C[C@@H](c2ccccn2)O[C@@H](c2ccccn2)O1,-0.431,-0.121,-0.158,0.0234,-0.538,-0.13,1.27,0.805 (inactive),-0.171,-0.112
CNS(=O)(=O)c1ccc(C)cc1,-0.366,0.182,-0.14,0.248,0.192,-0.0687,0.314,-0.443 (inactive),0.209,-0.0346
C=CCOC(=O)[C@H]1[C@@H]2C(=O)O[C@@H](c3ccccc3)[C@@H](c3ccccc3)N2[C@@H](c2ccc(OCCOC(=O)[C@H]3C[C@H]4C(=O)N[C@@H](CCCCN(C)C)C(=O)N4[C@H]3c3ccc(O)cc3)cc2)[C@]12C(=O)Nc1ccc(I)cc12,-0.38,1.01,0.0266,0.948,1.33,1.77,1.3,1.49 (inactive),0.0907,-0.274
CC(C)[Si](C#Cc1ccc(Oc2ccccc2)cc1)(O[Si](C#Cc1ccc(Oc2ccccc2)cc1)(C(C)C)C(C)C)C(C)C,-0.496,0.253,-0.133,0.967,0.766,-0.0929,0.664,-0.421 (inactive),-0.0273,-0.0994
Cc1ccc(N2C(=O)c3ccccc3[C@@H](C(=O)NC3CC3)[C@@H]2c2ccc(CO)cc2)nc1,1.17,-0.78,-0.149,-1.26,-1.63,-1.14,0.058,0.554 (inactive),-0.479,-0.134
CN(C)CCCC[C@@H]1NC(=O)[C@H]2C[C@@H](C(=O)NCCCCCCN)[C@@H](c3ccc(O)cc3)N2C1=O,1.89,1.03,0.128,0.935,1.37,1.79,1.1,0.511 (inactive),1.52,1.09
COc1ccc([Si](C)(C)[C@H]2[C@H](CCO)O[C@@]3(C(=O)N(Cc4ccc(N(C=O)c5ccccc5)cc4)c4ccccc43)[C@@H]2C)cc1,-0.151,-0.177,-0.0602,0.143,-0.285,0.799,0.606,-4.11 (inactive),-0.267,-0.249
O=C1C2C=CC(C(O)c3cccc4ccccc34)N(Nc3ccccc3F)C2C(=O)N1c1ccccc1 (stereo not given),0.154,-0.371,-0.0209,0.64,1.67,1.27,1.23,0.856 (inactive),1.23,-0.0672
COC(=O)[C@@]1(Cc2ccc(OC)cc2)[C@H]2c3cc(C(=O)N(C)C)n(C)c3C[C@H]2CN1C(=O)c1ccccc1,0.32,0.35,0.24,0.759,1.66,1.85,1.18,1.76 (inactive),1.48,0.658
COCCCNC(=O)[C@@H]1c2ccccc2C(=O)N(Cc2ccccc2Cl)[C@H]1c1ccc(CO)cc1,0.189,-0.0402,-0.117,-0.247,0.161,0.379,1.48,-1.76 (inactive),0.465,-0.0237
CC1CC/C=C\[C@H]2OC34C=CCN(C(C)(C)C)C(=O)[C@H]3N(C(C)CO)C(=O)[C@@H]4C2C(=O)O1 (stereo not given in full),0.101,-0.702,-0.128,-0.414,-1.04,-0.486,0.061,-0.486 (inactive),-0.39,-0.0296
O[C@@H](Cc1ccccc1)[C@H]1C2C=CCCC=C2CN1Cc1cccc(Cl)c1 (stereo not given in full),-0.328,-0.0571,-0.0075,0.617,0.944,0.898,1.19,-1.45 (inactive),0.61,-0.214
